Where “and” joins values, the source holds several entries; their conditions need not be identical. Equal entries are not always repeated. Inconclusive results are not listed. A call without a number means that no potency is given here. Unmarked numbers belong to inactive results. Calls of active or inactive are those of the source. Calls come from the whole dose curve; as a rule, active = well fitted cell-killing curve with a large enough effect; inconclusive = small, poorly fitted or top-dose-only effect, or effect the other way; inactive = no such curve, though single readings can be large or run the other way.
Assay: Viability qHTS for spleen associated tyrosine kinase inhibitor (SYKi) drug resistant MV4-11 cells (AID 1963824); note: nearly all actives have a fitted effect of over 35% in size
Conditions: SYKi-resistant MV4-11 viability, CellTiter-Glo, 72 h; series mostly up to 45 µM
How it was run: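 SYK inhibitor-resistant MV4-11 AML cells, 500 per well, added to predispensed compounds and incubated 72 hr at 37 C, 5% CO2. Viability measured by CellTiter-Glo luminescence after 10 min at room temperature.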
Potency is the fitted concentration of half-maximal effect.

SMILES | Potency | viability, % of control
CC(C)c1cc2c(c(O)c1O[C@@H]1O[C@H](CO)[C@@H](O)[C@H](O)[C@H]1O)CC1(O)CCC(O)C(C)(C)C1CC2 (stereo not given in full) | inactive | 
CC(C)CC(c1c(O)c(C=O)c(O)c(C=O)c1O)C1CCC(C)(O)C2CC(C(C)(C)O)CCC12C (stereo not given) | inactive | 
Nc1nonc1-c1nc2cnccc2n1C1CCCCC1 | 0.731 µM (active) | 
C/C=C(\C)C(=O)OC[C@H]1O[C@@H](O[C@H]2[C@@H](O[C@H]3O[C@H](COC(=O)/C(C)=C/C)[C@@H](O)[C@H](O)[C@H]3O[C@@H]3O[C@H](COC(=O)/C(C)=C/C)[C@@H](O)[C@H](OC(=O)/C(C)=C/C)[C@H]3O)O[C@H](COC(=O)/C(C)=C/C)[C@@H](O)[C@@H]2O)[C@H](O)[C@@H](O)[C@@H]1O |  | 65.9% [at 9.25 µM]
Cc1ccc(-c2c(C(=O)CF)n(CCCO)c3ncnc(N)c23)cc1 | 10.3 µM (active) | 
O=C(NCC1CCN(Cc2cccc(Cl)c2)CC1)[C@@H]1CCCN(c2ncnc3c2nc2n3CCCC2)C1 | 10.3 µM (active) | 
C/C=C(\C)C(=O)O[C@@H]1CC2[C@@H](CC=C3C[C@@H](O[C@H]4C[C@H](OC)[C@H](O[C@H]5C[C@H](OC)[C@H](O[C@@H]6O[C@H](C)[C@@H](O[C@H]7C[C@H](OC)[C@H](O[C@@H]8O[C@H](CO)[C@@H](O)[C@H](O)[C@H]8O)[C@@H](C)O7)[C@H](OC)[C@H]6O)[C@@H](C)O5)[C@@H](C)O4)CC[C@@]32C)[C@@]2(O)CC[C@H](C(C)=O)[C@@]12C (stereo not given in full) |  | 61.7% [at 9.25 µM]
C[C@@H]1CC[C@]2(C(=O)O[C@@H]3O[C@H](CO)[C@@H](O)[C@H](O)[C@H]3O)CC[C@]3(C)C(=CCC4[C@@]5(C)C[C@@H](O)[C@H](O)[C@](C)(C(=O)O)C5CC[C@]43C)[C@@H]2[C@]1(C)O (stereo not given in full) | inactive | 
CC(C)O[C@@H]1O[C@H](CO)[C@@H](O)[C@H](O)[C@H]1O | inactive | 
COc1ccc(/C=C/C(=O)O[C@@H]2[C@@H](O)[C@H](C)O[C@@H](OC3C4C=COC(O[C@@H]5O[C@H](CO)[C@@H](O)[C@H](O)[C@H]5O)C4C4(CO)OC34)[C@@H]2O)cc1OC (stereo not given in full) | inactive | 
C=C[C@H]1[C@H](O[C@@H]2O[C@H](CO)[C@@H](O)[C@H](O)[C@H]2O)OC=C(C(=O)OC)[C@H]1C[C@@H]1c2cc(O)c(O)cc2CCN1C(C)=O | inactive | 
COc1cc(-c2cc(-c3cccc(O)c3)cnc2N)cc(OC)c1OC | 9.2 µM (active) | 
C[C@H](CN(C)C)Oc1nc(Nc2cc3cccc(Cl)c3cn2)cnc1C#N | 411 nM (active) and 934 nM (active) | 
COC12CC3C(C(C)C1=CC(=O)O2)C(O)C(OC(C)=O)C1C(C)(C)C(OC(C)=O)CCC31C (stereo not given) | inactive | 
CCCCC(=O)N(Cc1ccc(-c2ccccc2-c2nn[nH]n2)cc1)C(C(=O)O)C(C)C (stereo not given) | inactive | 
CC1=C(C)C(=O)OC(C(C)C2CCC3C4C5OC5C5(O)CC(OC6OC(CO)C(OC7OC(C)C(O)C(O)C7O)C(O)C6O)CC(O)C5(C)C4CCC23C)C1 (stereo not given) | inactive | 
CN(CCO)C1CCN(c2ccc(Nc3ncc4c5ccnc(F)c5n(C5CCCC5)c4n3)nc2)CC1 | 0.0645 µM (active) | 
CC1(C)C2CCC1(C)C(OC(=O)C(O)(CC(=O)O)CC(=O)O)C2 (stereo not given) | inactive | 
CC1CC[C@]2(C(=O)O)CC[C@]3(C(=O)O)C(=CCC4[C@@]5(C)CC[C@H](O[C@@H]6O[C@H](CO)[C@@H](O)[C@H](O)[C@H]6O)C(C)(C)C5CC[C@]43C)C2C1C (stereo not given in full) | inactive | 
OC[C@H]1O[C@@H](O[C@H]2[C@H](O)[C@@H](CO)O[C@@H](OCc3ccccc3)[C@@H]2O[C@@H]2OC[C@](O)(CO)[C@H]2O)[C@H](O)[C@@H](O)[C@@H]1O | inactive | 
CC1(C)S[C@@H]2[C@H](NC(=O)[C@H](NC(=O)N3CCN(S(C)(=O)=O)C3=O)c3ccccc3)C(=O)N2[C@H]1C(=O)O | inactive | 
CC(O)CO[C@@H]1O[C@H](CO)[C@@H](O)[C@H](O)[C@H]1O (stereo not given in full) | inactive | 
C/C(CO)=C1/CCC23COC(C2)C(O)(C(=O)O)CCC13 (stereo not given) | inactive | 
CC(C)c1nc(N(C)S(C)(=O)=O)nc(-c2ccc(F)cc2)c1/C=C/[C@@H](O)C[C@@H](O)CC(=O)O | 2.91 µM (active) | 
CC[C@H](C)[C@H](NC(=O)[C@H](Cc1ccc(O)cc1)NC(=O)[C@@H](N)C(C)C)C(=O)N[C@@H](Cc1cnc[nH]1)C(=O)N1CCC[C@H]1C(=O)N[C@@H](Cc1ccccc1)C(=O)O |  | 102% [at 4.97 µM]

Source: PubChem BioAssay (NCATS)
